# The whole screen tested about 330,000 compounds, of which about 5,800 (1.8%) were called active. Shown is part of a subset that was picked to be rich in actives. Values without a mark were called inactive. Cut-off read from the data, not from the text of the source: active = inhibition mostly above about 38% (no sharp cut-off); inactive = mostly below about 40%.
# Target: Orexin/Hypocretin receptor type 1 (Homo sapiens) (UniProt O43613)
# Assay: blocks the human orexin 1 receptor (AID 485270);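 note: 0% = agonist challenge alone and 100% = reference antagonist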
# Details: OX1R-expressing cells, FRET antagonist read-out; at 6.6 µM; hits give high values
# Chain of Orexin/Hypocretin receptor type 1 (Homo sapiens) (O43613 whole entry, looked up): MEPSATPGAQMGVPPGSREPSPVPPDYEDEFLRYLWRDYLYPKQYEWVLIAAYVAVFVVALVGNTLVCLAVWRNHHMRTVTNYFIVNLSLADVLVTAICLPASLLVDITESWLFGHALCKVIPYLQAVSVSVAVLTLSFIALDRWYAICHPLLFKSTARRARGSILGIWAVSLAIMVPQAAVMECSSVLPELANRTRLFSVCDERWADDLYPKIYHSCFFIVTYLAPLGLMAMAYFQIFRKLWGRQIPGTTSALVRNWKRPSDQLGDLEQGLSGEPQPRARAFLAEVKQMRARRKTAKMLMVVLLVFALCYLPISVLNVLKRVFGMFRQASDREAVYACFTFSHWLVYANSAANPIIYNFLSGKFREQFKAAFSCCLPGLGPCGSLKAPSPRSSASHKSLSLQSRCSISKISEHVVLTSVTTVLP
row,Compound,inhibition
1,CCCCC[C@@H]1C=C(C(=O)O)[C@H](c2ccc(C#N)cc2)N1S(=O)(=O)c1ccc(C)cc1,10.8%
2,CC1(C)C/C(=N/Nc2ccc([N+](=O)[O-])cc2[N+](=O)[O-])C(C)(C)O1,7.54%
3,CCN(CC)c1ccc(/C=N/NC(=O)CNC(=O)c2cccnc2)cc1,3.18%
4,O=c1[nH]c(-c2ccccc2)c(-c2ccccc2)[nH]1,8.25%
5,Cc1cc(/C=N/NC(=O)c2cccnc2)c(C)n1CC(C)C,3.61%
6,O=C1CC2(CCCC2)C(=O)N1CN1CCN(S(=O)(=O)c2ccc(F)cc2F)CC1,6.49%
7,O=C(Nc1ccc2ccccc2c1)Nc1ccc2snnc2c1,60.2% (active)
8,COc1cc(OC)cc(-c2c(C#Cc3ccsc3)c3cc(-c4ccc(SC)cc4)ccc3n2C)c1,7.83%
9,Cc1ccc(C(=O)O/N=C(\N)c2ccccn2)cc1Cl,14.1%
10,C[C@@H]1C(c2ccc(F)cc2)=NN(c2ccc(Br)cc2)[C@H]1C(=O)N1CCOC1=O,13.5%
11,CC(C)(C)NS(=O)(=O)NC(=O)C1=C(N2CCCC2)COC1=O,-2.54%
12,C=CCNC(=O)c1ccc2c3n(nc2c1)-c1ccc(C)cc1CO3,75% (active)
13,CCCOc1ccc(/C(O)=C2/C(=O)C(=O)N(CCN(C)C)C2c2ccc(OC)c(OC)c2)cc1 (stereo unspecified),31.1%
14,CCCCNc1c(-c2ccc(OC)c(Sc3ccc(OC)cc3)c2)nc2ccc(Cl)cn12,13.3%
15,Cc1ccc(C)c(N2CCN(S(=O)(=O)c3c(C)[nH]c(C)c3C(=O)N3CCCC3)CC2)c1,5.67%
16,Cc1nn(C)cc1/C=N/NC(=O)c1sc2ccccc2c1Cl,72.5% (active)
17,Cn1c(/C(C#N)=C2/CCCCCN2)nc2ccccc21,11.5%
18,CC(=O)Nc1ccc(NC(=O)CSCc2cnn(-c3ccccc3)c2-n2cccc2)cc1,39.8% (active)
19,COc1ccc(N(C)S(=O)(=O)c2ccc3c(c2)CC(C)N3C(=O)C2CC2)c(OC)c1 (stereo unspecified),13.5%
20,O=C(CSc1nnc(-c2ccc([N+](=O)[O-])cc2)o1)Nc1ccccn1,20.6%
21,O=C(OCC(=O)N1CCN(C(=O)c2ccco2)CC1)c1c(Cl)cccc1Cl,9.98%
22,COc1ccc2sc(-c3ccc(N(C)C)cc3)c(-c3ccc4cc[nH]c4c3)c2c1,9.19%

row,Compound,inhibition
1,CC(=NNC(=O)c1ccc2nc[nH]c2c1)c1ccc(Br)cc1,4.88%
2,O=c1[nH]c(=O)c2nc3ccccc3nc2[nH]1,53.3% (active)
3,COc1ccc(-c2nnc(NC(=O)CS(=O)(=O)c3ccc(Cl)cc3)o2)c(OC)c1,47.9% (active)
4,O=C(CCNC(=O)c1ccccc1Cl)NN=Cc1ccco1,9.66%
5,COCCCNC(=S)NC(=O)c1ccc([N+](=O)[O-])cc1,89.6% (active)
6,Cc1ccc(C)c(N2CCN(C(=O)CCc3nc(-c4cccc(C(F)(F)F)c4)no3)CC2)c1,5.16%
7,C=CC[C@H](CC(=O)N(CCO)Cc1ccccc1)C(=O)N[C@@H](COC(=O)[C@@H](CC=C)Cc1ccc(F)cc1)Cc1ccccc1,10.8%
8,O=C(COc1ccc(F)cc1Br)NCC1COc2ccccc2O1 (stereo unspecified),7.79%
9,COc1ccccc1CCNC(=O)C(=O)NCCC1CCCCN1S(=O)(=O)c1cccs1 (stereo unspecified),57.5% (active)
10,N#C/C(=C\c1ccc(-c2cccc([N+](=O)[O-])c2)o1)C(=O)NCCN1CCOCC1,43.6%
11,CC(C)OCCCNC(=O)c1cc(Sc2ccc(F)cc2)nc2ccccc12,23.4%
12,CCOC(=O)C1CCN(C(=O)CN2C(=O)NC(C)(c3ccc4cc(OC)ccc4c3)C2=O)CC1 (stereo unspecified),9.95%
13,COc1ccccc1NC(=O)COC(=O)CNC(=O)C1CCCCC1,5.3%
14,C[N+](C)(CCCCCC[N+](C)(C)CCCN1C(=O)c2cccc3cccc(c23)C1=O)CCCN1C(=O)c2cccc3cccc(c23)C1=O,68.8% (active)
15,O=C(CCCNS(=O)(=O)c1cccc2nsnc12)NCCN1CCN(c2ccccc2F)CC1,26.2%
16,Cc1ccnc(SCC(=O)Nc2cccc(S(=O)(=O)N3CCOCC3)c2)n1,5.6%
17,O=C(CNC(=O)c1ccco1)NNC(=O)c1ccc(Br)cc1,1.51%
18,Cc1scc(C(=O)NNC(=S)NCc2ccccc2)c1C,11.1%
19,O=C(c1ccco1)N1CCN(C(=O)C2CCCN(S(=O)(=O)c3cccc4nsnc34)C2)CC1 (stereo unspecified),59.8% (active)
20,CC[C@]12c3[nH]c4ccc(OC)cc4c3CCN1C(=O)C(CC(=O)NCCN1CCOCC1)C[C@@H]2C(=O)N1CCN(C(=O)C2CC2)CC1 (stereo partly specified),17.4%
21,CCc1ccc(CN(C)C(=O)CCc2nnc(-c3ccc(-c4ccccc4)cc3)o2)nc1,3.52%
22,CCOC(=O)c1cccc(NC(=O)CN(c2ccc(C)cc2)S(=O)(=O)c2c(C)noc2C)c1,68.3%

row,Compound,inhibition
1,COc1cc(Cl)c(C)cc1NC(=O)CSc1nnc(-c2cccnc2)n1Cc1ccco1,15.5%
2,CC[C@]1(C(=O)OC)[C@H]2C(=O)N(Cc3ccccc3)C(=O)[C@H]2[C@H]2CN=C(SCc3ccccc3)N21,9.69%
3,Cc1c(CN2CC[C@@H](N3CCN(c4ccccn4)CC3)[C@H](O)C2)[nH]c2ccc(F)cc12,-1.02%
4,Cc1cc(C(=O)NC2CCCc3c2cnn3-c2cccc(C)c2C)c(C)o1 (stereo unspecified),81% (active)
5,CNC[C@H]1Oc2c(NC(=O)C3CCCCC3)cccc2C(=O)N([C@H](C)CO)C[C@@H]1C,6.17%
6,O=C(Cc1ccccc1)N1CCN(S(=O)(=O)c2ccc([N+](=O)[O-])cc2)CC1,88.8% (active)
7,CCOc1cc(-c2cc(-c3ccc(NC(C)=O)cc3)nc(N)c2C#N)ccc1O,25.9%
8,COc1ccccc1-c1nnc(NC(=O)c2ccc3ncsc3c2)o1,8.4%
9,O=C(NC(=S)Nc1ccc(Br)cc1F)C1CCCCC1,4.65%
10,COC(=O)c1ccc(/C=C/c2c(-c3ccc(OC)cc3)sc3ccccc23)cc1,5.48%
11,Cc1cc(=O)oc(C)c1C(=O)NCCN(C)Cc1ccccc1,98.2% (active)
12,CCOCCCNC(=O)c1cc2c(=O)n3ccccc3nc2s1,32.8%
13,O=C(Nn1cnnc1)c1ccc([N+](=O)[O-])cc1,22.3%
14,CC[C@]1(C(=O)OC)[C@H]2C(=O)N(C)C(=O)[C@H]2[C@H]2CN(C)C(=NCc3ccccc3)N21,2.73%
15,Cc1ccc(C(=O)Nc2ccccc2-c2ccccc2)cc1S(=O)(=O)Nc1ccccc1,5.71%
16,COc1ccc(C(CNC(=O)c2ccc(S(=O)(=O)Nc3ccccc3C)cc2)N2CCOCC2)cc1 (stereo unspecified),8.1%
17,CCn1c(=S)[nH]c2cc(S(=O)(=O)N3CCOCC3)ccc21,8.76%
18,CC(=O)c1ccc(OC(=O)N2CCOCC2)cc1,0.24%
19,O=C(COC(=O)c1cc(S(=O)(=O)N2CCOCC2)ccc1F)NC1CC1,8.42%
20,CCOc1ccc(N2CC(C(=O)NCCN3C(=O)S/C(=C\c4cccnc4)C3=O)CC2=O)cc1 (stereo unspecified),55.7% (active)
21,CCCCCCSc1ccc(-c2nc3ccc(Cl)cn3c2NCc2ccccc2)cc1,12.3%
22,O=C(COC(=O)c1n[nH]c2ccccc12)Nc1ccccc1Br,19.4%

row,Compound,inhibition
1,COc1ccc2oc(=O)c(C(=O)NCc3ccccn3)cc2c1,95.3% (active)
2,COc1ccc2ccccc2c1/C=N/NC(=O)c1cc(C)[nH]n1,39.3%
3,CCN(C(=O)COC(=O)c1sccc1C)c1c(N)n(Cc2ccccc2)c(=O)[nH]c1=O,21.4%
4,Cc1cccc(NC(=O)c2ccc(S(=O)(=O)N(C)c3ccccc3)cc2)n1,9.18%
5,O=C(c1ccc(N2CCOCC2)c([N+](=O)[O-])c1)N1CCN(c2ccccc2F)CC1,7.32%
6,O=C(Nc1cccnc1)c1ccc(Cl)cc1[N+](=O)[O-],22.6%
7,CC(=O)c1ccc2c(c1)OCCOCCOc1ccc(C(C)=O)cc1OCCOCCO2,0.66%
8,CC(C)OC(=O)c1cc(NC(=O)C2C3CCC(O3)C2C(=O)O)cc(C(=O)OC(C)C)c1 (stereo unspecified),8.17%
9,CN(C)C(=O)CCc1ccc2c3c([nH]c2c1)[C@]1(C)[C@@H](C(=O)N2CCOCC2)C[C@H](CC(=O)NCCc2ccccn2)C(=O)N1CC3,8.14%
10,COc1cnn(-c2ccc([N+](=O)[O-])cc2)c(=O)c1Cl,49.7% (active)
11,Cc1ccc(C)c(-c2nnc(NC(=O)CS(=O)(=O)c3ccccc3)o2)c1,12.7%
12,COc1ccccc1OCCNCC(O)COc1cccc2[nH]c3ccccc3c12 (stereo unspecified),59.7% (active)
13,O=C1NC(Cc2ccc(O)cc2)c2nc3ccc(Cl)cc3c(=O)n2-c2ccccc21 (stereo unspecified),6.78%
14,Cc1nn(Cc2ccccc2)c(Cl)c1C(=O)OC1CCOC1=O (stereo unspecified),21.6%
15,C=CCn1c(SCc2cc(C(=O)OC)c(C)o2)nnc1-c1ccncc1,18.3%
16,CS(=O)(=O)c1ccc(C(=O)NNC(=O)c2cccs2)cc1,1.62%
17,Cc1nc2ccccc2n1CC(O)c1ccccc1 (stereo unspecified),17.1%
18,C=CC[C@@H](CC(=O)N[C@@H](CO)Cc1ccccc1)C(=O)NCCOC(=O)[C@@H](CC=C)CC(=O)OC(C)(C)C,14.3%
19,C[C@]12c3[nH]c4ccc(Cl)cc4c3CCN1C(=O)[C@@H](CC(=O)NCCCn1ccnc1)C[C@@H]2C(=O)N1CCOCC1,14.5%
20,COc1ccc(Cc2nnc(SCC(=O)Nc3ccc(C)c(Cl)c3)[nH]c2=O)cc1,27%

# Source: PubChem BioAssay AID485270 (The Scripps Research Institute Molecular Screening Center, 2010)
